Drawing on the OligoGym collection, this text covers sensor-assay potency score (higher = more potent) for 38 sequences.
Further: reference of the scale not given here.

The target in one experiment is GHDC. Kind of experiment: pooled miR-30 sensor sort-seq; sequence = guide strand. The note with it: shRNA.
Regarding TCCACTGTCTTCCTGCTGGGTC, the sensor-assay potency score (higher = more potent) is -1.07. Still for that read-out and setting: the same measure for TTTTCCTCTGACAGATTCCTCA: -0.542. Same read-out and setting: the same measure for AGAAGTTCGACAGCCGTCCCAG: -0.973; for TCCAGCCTGCAGATGAACCTGA: -0.985; for TTATGTCTGTGCTCCTTCTGAG: -0.0646. ATTGTAGGCACCAACCACTCGC registered a sensor-assay potency score (higher = more potent) of 0.0645. TTGTAGGCACCAACCACTCGCA displayed a sensor-assay potency score (higher = more potent) of -0.926.

Regarding TAGCTCTTCACCATCAGTCTCC, the sensor-assay potency score (higher = more potent) is 0.0115.

For TTCCTCTGACAGATTCCTCAGC, the sensor-assay potency score (higher = more potent) is -0.103. CTGCTCTCCACTGTCTTCCTGC gave a sensor-assay potency score (higher = more potent) of -1.58. TCAGAGAACAGGTCTTCACCAA gave a sensor-assay potency score (higher = more potent) of 0.187. The same measure, in the same setting: the same measure for TGCTGCTCTCCACACAGCCATG: -2.06.

For a further experiment, the target named is GHRL. Described as above. The note with it: shRNA.
Sequence TCTTCGACTCCTTTCTCTGCTG returned a sensor-assay potency score (higher = more potent) of -0.622.

TACTGAACCCCTGACAGCTTGA displayed a sensor-assay potency score (higher = more potent) of -0.592. Take TAGAGCTCGGGGCTGCAGCTTG: the sensor-assay potency score (higher = more potent) is -0.899. In turn, TCTCTGCTGGACTCTCTGGTGT gave a sensor-assay potency score (higher = more potent) of -0.98. Take TGCTTGACCTCCATCTTCCGGG: the sensor-assay potency score (higher = more potent) was -0.583.

Sequence TTCTGCTTGACCTCCATCTTCC gave a sensor-assay potency score (higher = more potent) of -0.0657. On to TTGACCTCCATCTTCCGGGCGG, for which the sensor-assay potency score (higher = more potent) is -0.454. Take TGTCCTGAAGAAACTTCCCCAG: the sensor-assay potency score (higher = more potent) is -1.03. The sequence TGAGCTTGTACAACAGTCGTGG displayed a sensor-assay potency score (higher = more potent) of 0.776. On to TTCTCTGCTGGACTCTCTGGTG, for which the sensor-assay potency score (higher = more potent) was -0.904. Still for that read-out and setting: under TTGATTCCAACATCAAAGGGGG stands 0.299. TTTCTCTGCTGGACTCTCTGGT registered a sensor-assay potency score (higher = more potent) of 0.0983.

Another experiment addresses GHR. Described as above. To be noted: shRNA.
In the case of TTTCTGAATATCTGCATTGCGT, the sensor-assay potency score (higher = more potent) is -0.999. In the case of TTCTGGTATAGAACAGCTGTAT, the sensor-assay potency score (higher = more potent) was -1.1. As to TAGCTCAATAAATTCAACCCAA, the sensor-assay potency score (higher = more potent) is -0.0787. Regarding TATGAATGGAGGTATAGTCTGG, the sensor-assay potency score (higher = more potent) was 0.0222. TTAGAAGTCTGTCTGTGTCTGA showed a sensor-assay potency score (higher = more potent) of 0.716. On to TTCATCAACAGAGAAACACTTT, for which the sensor-assay potency score (higher = more potent) was found to be 0.81. In the case of TAATCTTTGGAACTGGAACTGG, the sensor-assay potency score (higher = more potent) was -0.523.

Consider TGAACTTGGATTGCTTAGCTGA, for which the sensor-assay potency score (higher = more potent) was 0.127.

Sequence TAGAAGTCTGTCTGTGTCTGAT displayed a sensor-assay potency score (higher = more potent) of -0.00194. Sequence TTAGCTTGATACAATAAGGTAT came in with a sensor-assay potency score (higher = more potent) of 0.218. The sequence TCATACTCCAGAACCATCCATC registered a sensor-assay potency score (higher = more potent) of -0.368.

Another experiment addresses GHSR. The experiment is described as above. To be noted: shRNA.
Sequence TTTGCAGAGGAGGTCGCCGAAG returned a sensor-assay potency score (higher = more potent) of -1.38. For the sequence TTGGACATGATGTTGTACAGAA, the sensor-assay potency score (higher = more potent) stood at 0.099. Sequence ATCTGAGCAATCTCCAAGGAGC registered a sensor-assay potency score (higher = more potent) of -1.45.
